# Measurements published in the supplement of paper PMC8975748.
# Counter-ions that a name gives are not always drawn. ± gives the standard deviation of the averaged measurements.
# Tests used:
# [1] = system: Saccharomyces cerevisiae BY4741 SeMeCo community; assay: mean cell size (pixel area) (pixels); higher = larger cells; conditions: 10 µM; 24 h; SM minimal medium
# Summary of the method: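 Mean cell pixel area per well was measured in a four-plasmid fluorescent community of Saccharomyces cerevisiae BY4741, where every plasmid complements one auxotrophy and carries a fluorescent marker. Cells from an overnight preculture at OD600 = 1.0 were diluted to OD600 = 0.3 and dispensed at 70 µl into 384-well plates acoustically predosed with drug to a final 10 µM in SM medium. Incubation lasted 24 h, followed by paraformaldehyde fixation, automated confocal imaging and analysis in Harmony. Reported figures are averaged over 3 replicates. Same SeMeCo high-content imaging drug screen: Selleck FDA-approved drugs at 10 µM, 24 h in SM medium, 384-well plates, 3 replicates.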
# [2] = system: Saccharomyces cerevisiae BY4741 SeMeCo community; assay: z-score of prototroph abundance vs DMSO median; higher = larger share of this subpopulation than in DMSO controls; conditions: 10 µM; 24 h; SM minimal medium; subpopulation (auxotrophy): Prototroph
# Summary of the method: (§1)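 Four plasmids, each restoring a single auxotrophy and encoding a distinct fluorescent protein, were carried by a Saccharomyces cerevisiae BY4741 community. After overnight growth to OD600 1.0 and dilution to 0.3, 70 µl per well was grown for 24 h in minimal SM medium on 384-well plates acoustically predosed with library drugs at 10 µM final. Following paraformaldehyde fixation, automated confocal microscopy was used, with single-auxotroph fluorescent strains defining thresholds and autofluorescence correction. Subpopulation abundance was then scored as a z-score against the vehicle-well median.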
# [3] = system: Saccharomyces cerevisiae BY4741 SeMeCo community; assay: z-score of subpopulation abundance vs DMSO median, subpopulation auxotrophic for M; higher = larger share of this subpopulation than in DMSO controls; conditions: 10 µM; 24 h; SM minimal medium; subpopulation (auxotrophy): M
# Summary of the method: as §1
# [4] = system: Saccharomyces cerevisiae BY4741 SeMeCo community; assay: z-score of subpopulation abundance vs DMSO median, subpopulation auxotrophic for L; higher = larger share of this subpopulation than in DMSO controls; conditions: 10 µM; 24 h; SM minimal medium; subpopulation (auxotrophy): L
# Summary of the method: as §1
# [5] = system: Saccharomyces cerevisiae BY4741 SeMeCo community; assay: z-score of subpopulation abundance vs DMSO median, subpopulation auxotrophic for H; higher = larger share of this subpopulation than in DMSO controls; conditions: 10 µM; 24 h; SM minimal medium; subpopulation (auxotrophy): H
# Summary of the method: as §1
# [6] = system: Saccharomyces cerevisiae BY4741 SeMeCo community; assay: z-score of subpopulation abundance vs DMSO median, subpopulation auxotrophic for LU; higher = larger share of this subpopulation than in DMSO controls; conditions: 10 µM; 24 h; SM minimal medium; subpopulation (auxotrophy): LU
# Summary of the method: as §1
# [7] = system: Saccharomyces cerevisiae BY4741 SeMeCo community; assay: z-score of subpopulation abundance vs DMSO median, subpopulation auxotrophic for HM; higher = larger share of this subpopulation than in DMSO controls; conditions: 10 µM; 24 h; SM minimal medium; subpopulation (auxotrophy): HM
# Summary of the method: as §1
# [8] = system: Saccharomyces cerevisiae BY4741 SeMeCo community; assay: z-score of subpopulation abundance vs DMSO median, subpopulation auxotrophic for UM; higher = larger share of this subpopulation than in DMSO controls; conditions: 10 µM; 24 h; SM minimal medium; subpopulation (auxotrophy): UM
# Summary of the method: as §1
# [9] = system: Saccharomyces cerevisiae BY4741 SeMeCo community; assay: z-score of subpopulation abundance vs DMSO median, subpopulation auxotrophic for HL; higher = larger share of this subpopulation than in DMSO controls; conditions: 10 µM; 24 h; SM minimal medium; subpopulation (auxotrophy): HL
# Summary of the method: as §1
# [10] = system: Saccharomyces cerevisiae BY4741 SeMeCo community; assay: z-score of subpopulation abundance vs DMSO median, subpopulation auxotrophic for HLU; higher = larger share of this subpopulation than in DMSO controls; conditions: 10 µM; 24 h; SM minimal medium; subpopulation (auxotrophy): HLU
# Summary of the method: as §1
# [11] = system: Saccharomyces cerevisiae BY4741 SeMeCo community; assay: z-score of subpopulation abundance vs DMSO median, subpopulation auxotrophic for HLM; higher = larger share of this subpopulation than in DMSO controls; conditions: 10 µM; 24 h; SM minimal medium; subpopulation (auxotrophy): HLM
# Summary of the method: as §1
# [12] = system: Saccharomyces cerevisiae BY4741 SeMeCo community; assay: z-score of subpopulation abundance vs DMSO median, subpopulation auxotrophic for HUM; higher = larger share of this subpopulation than in DMSO controls; conditions: 10 µM; 24 h; SM minimal medium; subpopulation (auxotrophy): HUM
# Summary of the method: as §1
# [13] = system: Saccharomyces cerevisiae BY4741 SeMeCo community; assay: z-score of subpopulation abundance vs DMSO median, subpopulation auxotrophic for LUM; higher = larger share of this subpopulation than in DMSO controls; conditions: 10 µM; 24 h; SM minimal medium; subpopulation (auxotrophy): LUM
# Summary of the method: as §1
# [14] = system: Saccharomyces cerevisiae BY4741 SeMeCo community; assay: z-score of subpopulation abundance vs DMSO median, subpopulation auxotrophic for HLUM; higher = larger share of this subpopulation than in DMSO controls; conditions: 10 µM; 24 h; SM minimal medium; subpopulation (auxotrophy): HLUM
# Summary of the method: as §1
# [15] = system: Saccharomyces cerevisiae BY4741 SeMeCo community; assay: z-score of subpopulation abundance vs DMSO median, subpopulation auxotrophic for HU; higher = larger share of this subpopulation than in DMSO controls; conditions: 10 µM; 24 h; SM minimal medium; subpopulation (auxotrophy): HU
# Summary of the method: as §1
# [16] = system: Saccharomyces cerevisiae BY4741 SeMeCo community; assay: z-score of subpopulation abundance vs DMSO median, subpopulation auxotrophic for U; higher = larger share of this subpopulation than in DMSO controls; conditions: 10 µM; 24 h; SM minimal medium; subpopulation (auxotrophy): U
# Summary of the method: as §1
# [17] = system: Saccharomyces cerevisiae BY4741 SeMeCo community; assay: z-score of subpopulation abundance vs DMSO median, subpopulation auxotrophic for LM; higher = larger share of this subpopulation than in DMSO controls; conditions: 10 µM; 24 h; SM minimal medium; subpopulation (auxotrophy): LM
# Summary of the method: as §1
Compound,mean cell size [1],z-score of prototroph abundance [2],z-score of subpopulation abundance [3],z-score of subpopulation abundance [4],z-score of subpopulation abundance [5],z-score of subpopulation abundance [6],z-score of subpopulation abundance [7],z-score of subpopulation abundance [8],z-score of subpopulation abundance [9],z-score of subpopulation abundance [10],z-score of subpopulation abundance [11],z-score of subpopulation abundance [12],z-score of subpopulation abundance [13],z-score of subpopulation abundance [14],z-score of subpopulation abundance [15],z-score of subpopulation abundance [16],z-score of subpopulation abundance [17]
OC(c1ccccc1)(c1ccccc1)C12CC[N+](CCOCc3ccccc3)(CC1)CC2 [Umeclidinium bromide],12.49 ± 0.074,0.82,-0.28,0.22,-0.1,-0.42,-0.29,-1.45,-0.7,-0.12,0.44,-0.43,-0.49,-0.28,–,–,–
CC[N+](C)(C)c1cccc(O)c1 [Edrophonium chloride],12.28 ± 0.12,-0.67,0.34,-0.53,-1.41,1.17,-0.15,0.7,-0.46,-0.56,-0.47,0.76,0.48,0.62,-0.07,–,–
COc1ccc(CCN(C)CCCC(C#N)(c2ccc(OC)c(OC)c2)C(C)C)cc1OC (centres undefined) [Verapamil HCl],12.6 ± 0.13,-0.19,1.34,0.1,0.46,-0.58,-0.27,0.03,0.26,0.26,0.44,0.05,0.79,0.13,0.54,0.6,–
O=C(O)CCc1nc(-c2ccccc2)c(-c2ccccc2)o1 [Oxaprozin],–,2.48,-1.37,-0.53,-0.36,-2.1,-0.83,-3.67,-0.56,-0.7,-0.64,-1.67,-1.68,-0.44,–,–,-1
Cc1cccc(C#Cc2ccccc2)n1,–,–,-0.25,0.06,0.06,0.12,-0.61,-0.28,-0.06,-0.17,-0.43,-0.32,-0.34,-0.82,-0.18,0.22,-0.31
